According to PubChem BioAssay AID463173 (ICCB-Longwood Screening Facility, Harvard Medical School, 2010):
Hit rate of the full screen: of about 52,000 compounds, about 1,700 (3.3%) were called active. Cut-off read from the data, not from the text of the source: active = survival mostly below about 52% (no sharp cut-off); inactive = mostly above about 56%. The entries come from a sample that favours actives as a whole.

Tested on: Wild type
Assay: S. aureus survival, RN4220 and DeltatarO strains – OD600, teichoic acid synthesis inhibitors, primary screen (AID 463173)
Settings: S. aureus RN4220 wild type/DeltatarO growth, OD600, 18 h, stronger effect = lower value, screened at 18.75 µg/mL (by protocol)

SMILES | survival
O=C(NCc1ccccc1)c1ccc2c(c1)nc1n2CCOC1 | 82% (inactive)
COc1ccc(-n2nc(C(=O)N3CCN(c4ccccc4OC)CC3)c3c4ccccc4n(C)c3c2=O)cc1 | 80% (inactive)
COc1ccc(C(=O)Nc2ccccc2-c2nc(-c3ccc(OC)cc3)no2)cc1 | 89% (inactive)
CCc1nnc(SCc2cccc(Cl)c2)c2cc3sccc3n12 | 2% (active)
CCCCOC(=O)CSc1ncnc2sc3c(c12)CCC(C)C3 (configuration not stated) | 15% (active)
CCOC(=O)c1cc(=O)n2[nH]c(-c3ccc(C)cc3)cc2n1 | 107% (inactive)
Cc1ccc(N2CCN(S(=O)(=O)c3ccc4oc(=O)c5ncn(C)c5c4c3)CC2)c(C)c1 | 121% (inactive)
Nc1cc(=O)nc(SCC(=O)Nc2ccccc2)n1CCc1ccccc1 | 69% (inactive)
COc1ccc(CCNC(=O)CSCc2nc(-c3cccc(C)c3)oc2C)cc1OC | 74% (inactive)
Cc1ccc(CCNC(=O)c2cc3c(=O)oc4ccccc4c3s2)cc1 | 73% (inactive)
Cc1ccc2onc(CC(=O)Nc3cccc(C(F)(F)F)c3)c2c1 | 92% (inactive)
CCCCOC(=O)c1ccc(Nc2ncnc3c2cnn3-c2cccc(C)c2)cc1 | 88% (inactive)
O=C1c2[nH]nc(-c3ccccc3O)c2C(c2ccccc2F)N1Cc1ccncc1 (configuration not stated) | 93% (inactive)
CCOC(=O)c1ccccc1NC(=O)c1ccncc1 | 94% (inactive)
O=C1CN(C(=O)c2ccccc2C(F)(F)F)C(c2ccccc2)c2cc(F)ccc2N1 (configuration not stated) | 66% (inactive)
COc1ccc(CCC(=O)NCc2ccc3c(c2)CCN3C(=O)c2ccc(Cl)cc2)cc1 | 80% (inactive)
COC(=O)c1ccc(NS(=O)(=O)c2c(C)nc3sccn3c2=O)cc1 | 85% (inactive)
Cc1ccc(CNC(=O)CCCCCn2c(=O)c3sccc3n(CC(=O)N(C)c3ccccc3)c2=O)cc1 | 83% (inactive)
O=C(Cc1ccc(Cl)cc1)NC1CC(=O)N(c2ccc3c(c2)OCCO3)C1 (configuration not stated) | 58% (inactive)
CCc1nc2ccccc2n1CCCCOc1ccc(C)cc1 | 1% (active)
Cc1ccc2onc(CC(=O)Nc3ccc(C(C)C)cc3)c2c1 | 85% (inactive)
CC(=O)N1c2c(cc(Br)cc2S(=O)(=O)N2CCN(c3cc(C)ccc3C)CC2)CC1C (configuration not stated) | 72% (inactive)
COc1cc(C2c3c(oc4ccc(C)cc4c3=O)C(=O)N2Cc2ccc(F)cc2)ccc1O (configuration not stated) | 83% (inactive)

SMILES | survival
CSc1ccccc1-c1nnc(NC(=O)c2ccc3c(c2)OCCO3)o1 | 123% (inactive)
CC1CCc2onc(C(=O)N3CCN(c4cccc(Cl)c4)CC3)c2C1 (configuration not stated) | 88% (inactive)
CCOC(=O)c1c(NC(=O)/C=C/c2ccc(OCC)cc2)sc2c1CCC2 | 139% (inactive)
Cc1ccc(CSc2cn(CCNC(=O)c3cccs3)c3ccccc23)cc1 | 62% (inactive)
O=S(=O)(Nc1ccc(Br)cc1)c1ccc2nc(-c3ccccc3)[nH]c2c1 | -3% (active)
Cc1nn2c(-c3ccco3)ccnc2c1-c1ccc(F)cc1 | 75% (inactive)
COC(=O)c1cccc(NC(=O)c2nsc3ccccc23)c1 | 0% (active)
CCOc1cc(C(=O)Nc2ccc3nc(N4CCN(C)CC4)cc(C)c3c2)cc(OCC)c1OCC | 134% (inactive)
CN(C)c1ccc(NC(=O)CSC2=Nc3ccccc3C3=NC(CC(=O)NCc4ccc5c(c4)OCO5)C(=O)N23)cc1 (configuration not stated) | 124% (inactive)
Cc1cccc(-n2c(SCC(=O)Nc3ccccc3C)nc3c(oc4ccccc43)c2=O)c1 | 86% (inactive)
Cc1cccc(C(=O)OCc2cc(=O)n3ccsc3n2)c1 | 71% (inactive)
COc1ccc(-c2cc(C(F)(F)F)nc(SCC(=O)NCc3ccc(Cl)cc3)n2)cc1 | 83% (inactive)
Cc1onc(-c2ccccc2Cl)c1C(=O)Oc1ccc(Br)cc1 | 4% (active)
CCCN(C(=O)c1cc2c(s1)-c1ccccc1OC2)c1ccc(C(C)C)cc1 | 5% (active)
COC(=O)CCN(c1ccccc1)S(=O)(=O)c1cc(-c2cc(C)no2)ccc1OC | 90% (inactive)
O=C(O)CCSc1nnnn1-c1ccccc1 | 114% (inactive)
O=C(COc1ccc(Cl)cc1)OCc1cc(=O)n2nc(-c3cccs3)sc2n1 | -6% (active)
CCNC(=O)c1ccc(CSc2nc3cccnc3n2Cc2ccc(OC)cc2)cc1 | -3% (active)
C=CCC(CC=C)(CNC(=O)C(=O)Nc1ccc(Br)cc1)c1ccc(OC)c(OC)c1 | 90% (inactive)
CCOC(=O)c1ccccc1NC(=O)NCc1cccn1Cc1ccc(F)cc1 | 84% (inactive)
COC(=O)c1c(NC(=O)COc2cc(C)ccc2C(C)C)sc2c1CCC(C)C2 (configuration not stated) | 66% (inactive)
Oc1ccccc1-c1nc(/C=C/c2ccc(F)cc2)nn1-c1ccccc1 | 34% (inactive)
Cc1ccc(S(=O)(=O)NCCc2cn3ccsc3n2)cc1 | 57% (inactive)

SMILES | survival
COc1ccc(OC)c(NC(=O)Cn2cc(C(=O)c3ccc(Cl)cc3)c(=O)c3cc(OC)ccc32)c1 | 68% (inactive)
COC(=O)c1ccc(CSc2nc3c([nH]c4ccccc43)c(=O)n2-c2cc(C)cc(C)c2)o1 | 0% (active)
COc1ccc(NC(=O)CC2C(=O)N(c3ccc(F)cc3)C(=O)N2Cc2ccco2)cc1 (configuration not stated) | 90% (inactive)
COc1ccc(Nc2nc(-c3ccccc3F)nc3ccccc23)cc1OC | 71% (inactive)
Cc1ccc(-c2nn3c(-c4ccc(C)cc4)nnc3c3ccccc23)cc1 | 20% (active)
Cc1ccc(NC(=O)CSc2nc3ccccc3nc2N2CCOCC2)cc1 | 59% (inactive)
Cc1ccc(NC(=O)C2(c3cccs3)CCOCC2)cc1Cl | 75% (inactive)
Cc1cccc(C)c1Nc1c(-c2ccccc2F)nc2cccc(C)n12 | 7% (active)
Cc1ccc(Nc2ncccc2C(=O)NC2CCCCC2)cc1 | 110% (inactive)
Cc1nn(C(=O)c2ccc(Br)cc2)c(C)c1S(=O)(=O)N1CCOCC1 | 71% (inactive)
COc1ccc(CC(=O)Nc2c(C(=O)N3CCN(c4ccccc4)CC3)oc3ccccc23)cc1OC | 76% (inactive)
CC(=O)c1sc(NC(=O)c2c(-c3ccccc3)c(-c3ccccc3)nn(C)c2=O)nc1C | 54% (inactive)
Cc1ccc(C)c(Cn2nc(C)n3c(cc4cc(C)ccc43)c2=O)c1 | 79% (inactive)
Cc1nn(Cc2ccccc2)c(C)c1NC(=O)c1cc(C(C)C)on1 | 77% (inactive)
Cc1ccc(CCNC(=O)c2cc3c(=O)n(C)c4ccccc4c3n2C)cc1 | 80% (inactive)
FC(F)(F)c1ccc(-c2noc(-c3ccccc3Br)n2)cc1 | 89% (inactive)
O=C1OC(c2ccccc2)=C/C1=C/N1CCOCC1 | 116% (inactive)
COc1cc2ccccc2cc1C(=O)Nc1cccc(-c2nc3cc(C)c(C)cc3o2)c1 | 58% (inactive)
Cc1cccc(NC(=O)c2cc3c([nH]c2=O)CC(c2ccccc2)CC3=O)c1 (configuration not stated) | -3% (active)
Cc1ccc(N2CCN(c3cc(C)nc4c(-c5ccc(Cl)cc5)c(C)nn34)CC2C)cc1 (configuration not stated) | 14% (active)
O=C(NCCCO)C(=O)NCC(c1ccc2c(c1)OCO2)N1CCOCC1 (configuration not stated) | 10% (active)
Cn1nc(C(=O)NCCc2ccc(Cl)cc2)c2c1-c1ccccc1SC2 | 82% (inactive)
CC(C)CC(=O)Nc1ccc(C(=O)OCc2cc(=O)n3nc(C(C)C)sc3n2)cc1 | 138% (inactive)

SMILES | survival
CCOc1ccc(-c2nc3c(c(SCC(=O)N4CCCCC4)n2)Cc2cccc(OC)c2O3)cc1 | 75% (inactive)
COc1ccc(C)cc1NC(=O)C(NS(=O)(=O)c1cccc2nsnc12)c1ccccc1 (configuration not stated) | 64% (inactive)
Fc1ccc(Nc2ncnc3c2nc2n3CCCC2)cc1 | 76% (inactive)
COc1ccc(C(=O)n2nc(-c3ccc(Cl)cc3)nc2NCc2ccco2)cc1 | 99% (inactive)
CCOc1ccc(-c2csc(/C(C#N)=C/c3ccc(Br)cc3)n2)cc1 | 71% (inactive)
CCc1ccccc1NC(=O)CSc1nnc(CC)c(CC)n1 | 74% (inactive)
CCOC(=O)c1ccc(N2CCN(c3ccc(F)cc3)CC2)c(NC(=O)Nc2cccc(OC)c2)c1 | 67% (inactive)
CCc1ccc(NCc2cc3cc(OC)c(OC)cc3n(CC(=O)Nc3cc(C)ccc3C)c2=O)cc1 | 63% (inactive)
CCc1ccc(NC(=O)Cn2nnc(C(=O)NCc3ccco3)c2N)cc1 | 94% (inactive)
Cc1cccc(-n2ncc3c(Nc4c(C)cc(C)cc4C)ncnc32)c1 | 83% (inactive)
CCCCNC(=O)c1[nH]c2ccccc2c1Sc1ccc(C)cc1 | 83% (inactive)
Cc1cc(C)cc(NC(=O)N2CCN(c3cc(-c4noc(C)n4)ccc3C)CC2)c1 | 76% (inactive)
Cc1ccc(Cl)cc1NC(=O)Nc1cccc(OCc2cc(=O)n3ccccc3n2)c1 | 64% (inactive)
Cc1ccc2c(CNCCc3ccco3)c(C(=O)O)n(Cc3ccc(F)cc3)c2c1 | 66% (inactive)
O=C(CSc1nnc(-c2ccccc2)o1)N1CCCc2ccccc21 | 68% (inactive)
CC(C)(C)OC(=O)N1CCC(c2c(C(=O)N3CCN(c4ccccn4)CC3)cnn2-c2ccc(F)cc2F)CC1 | 71% (inactive)
CC(C)(C)OC(=O)N1CCC(c2c(C(=O)NCc3ccco3)cnn2-c2ccccc2)CC1 | 75% (inactive)
Nc1n[nH]c(N)c1N=Nc1ccc(Cl)cc1 | 107% (inactive)
CCc1cccc(NC(=O)c2c(C)oc3nc(C)nc(N4CCCC4)c23)c1 | 101% (inactive)
COC(=O)c1ccc(Nc2nc(-c3ccc(C)cc3)nc3ccccc23)cc1 | 7% (active)
Nc1nc2nc(-c3ccc(Cl)cc3)cc(C(F)(F)F)n2n1 | 144% (inactive)
Cc1ccccc1NC(=O)c1cc2c(-c3ccccc3)nn(-c3ccccc3)c2s1 | 86% (inactive)
CCN(CC)C(=O)Cn1c(SCC(=O)Nc2ccc(C)c(C)c2)nc2ccccc21 | 133% (inactive)
